Test results: PubChem BioAssay (EPA / NIEHS)
Records with an inconclusive call do not appear. Calls of active or inactive are those of the source. How the source made its calls: active means hit-call score of the fitted dose curve at least 0.9, where 1 is the maximum; inconclusive means response in the unintended direction; inactive means score below 0.9.

target: Glucocorticoid receptor (Homo sapiens) (UniProt P04150); assay: NVS_NR_hGR: NovaScreen (NVS) Nuclear Receptor Binding Assay for human Glucocorticoid Receptor (GR) (AID 2283363)
Protocol: NVS_NR_hGR is a biochemical, single-readout assay that uses extracted gene-proteins in a cell-free assay. Measurements were taken 16 hours after chemical dosing in a 96-well plate.NVS_NR_hGR is one of one assay component(s) measured or calculated from the NVS_NR_hGR assay. It is designed to make measurements of radioligand binding, a form of binding reporter, as detected with scintillation counting signals by Filter-based radiodetection technology.Data from the assay component NVS_NR_hGR was analyzed into 1 assay endpoint. This assay endpoint, NVS_NR_hGR, was analyzed in the positive analysis fitting direction relative to DMSO as the negative control and baseline of activity. Using a type of binding reporter, loss-of-signal activity can be used to understand changes in the binding as they relate to the gene NR3C1. Furthermore, this assay endpoint can be referred to as a primary readout, because the performed assay has only produced 1 assay endpoint. To generalize the intended target to other relatable targets, this assay endpoint is annotated to the nuclear receptor intended target family, where the subfamily is steroidal.
Binding assays used specific radioligands (tritiated, iodinated) with non-radioactive competitive displacement ligands in agonist or antagonist protocols (as indicated) and various reference compounds and inhibitors to titrate specific binding to receptors and transporters. Most enzyme assays (CYPs, kinases, phosphatases, proteases, HDACs) used recombinant protein and specific substrates (fluorescence mostly, some colorimetric and radioactive) and inhibitors, followed by a biochemical separation of substrate and product. All assays for the biochemical HTS were initially run in duplicate at a single concentration (10 uM for CYP450 assays and 25 uM for all others). […] Each assay was run with positive and negative controls, and concurrent controls on every plate. The follow-up (secondary) screen tested active chemical-pairs in concentration series, as well as a few additional assays not tested in the primary screen, some selected negative inactives, and several cases re-run in the concentration series for confirmatory purposes.

Glucocorticoid receptor (Homo sapiens), sequence (P04150 whole entry, looked up): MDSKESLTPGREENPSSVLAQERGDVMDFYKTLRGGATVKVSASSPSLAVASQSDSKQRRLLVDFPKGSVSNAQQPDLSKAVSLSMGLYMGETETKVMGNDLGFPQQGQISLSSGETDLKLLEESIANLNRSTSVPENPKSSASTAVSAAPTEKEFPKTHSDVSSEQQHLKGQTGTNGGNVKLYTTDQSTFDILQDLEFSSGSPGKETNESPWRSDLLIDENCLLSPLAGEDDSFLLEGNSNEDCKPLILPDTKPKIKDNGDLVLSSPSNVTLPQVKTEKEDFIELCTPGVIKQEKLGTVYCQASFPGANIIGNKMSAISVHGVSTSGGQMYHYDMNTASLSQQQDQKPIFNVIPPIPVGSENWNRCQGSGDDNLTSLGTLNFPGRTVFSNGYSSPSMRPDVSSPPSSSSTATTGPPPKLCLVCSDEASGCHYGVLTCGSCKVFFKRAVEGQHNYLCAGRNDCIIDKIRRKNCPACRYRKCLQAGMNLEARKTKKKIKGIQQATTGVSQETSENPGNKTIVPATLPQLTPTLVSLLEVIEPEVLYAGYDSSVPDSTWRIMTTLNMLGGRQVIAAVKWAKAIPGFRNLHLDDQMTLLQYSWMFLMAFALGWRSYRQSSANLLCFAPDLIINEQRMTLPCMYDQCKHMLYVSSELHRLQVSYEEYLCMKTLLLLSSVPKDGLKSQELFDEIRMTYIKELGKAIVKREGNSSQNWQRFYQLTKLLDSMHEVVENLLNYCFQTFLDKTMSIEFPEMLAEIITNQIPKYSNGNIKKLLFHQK

| Structure (SMILES) | AC50 | outcome |
| --- | --- | --- |
| CCCCCCc1ccc(O)cc1O | 33.7 µM (active) | – |
| CCC(C)(C)C(=O)O[C@H]1C[C@@H](C)C=C2C=C[C@H](C)[C@H](CC[C@@H]3C[C@@H](O)CC(=O)O3)[C@H]21 | 14.5 µM (active) | – |
| CCc1cc(SCc2sc(-c3ccc(C(F)(F)F)cc3)nc2CN2CCN(c3ccc(OC)cc3)CC2)ccc1OCC(=O)O | 1.57 µM (active) | – |
| CCn1nc(Cc2ccccc2)cc1C1CCN(C[C@H]2C[C@H](N(C)[C@@H](C(=O)O)C(C)C)C[C@@H]2c2cccc(F)c2)CC1 | – | inactive |
| CCOc1cccc(-n2cc(C(=O)N3CCN(c4cc(C(=O)O)c5ccccc5c4)CC3)nc2-c2ccc(C)cc2)c1 | 14.6 µM (active) | – |
| COc1ccc2sc(C(=O)Nc3nnn[nH]3)c(OC(C)C)c2c1 | – | inactive |
| Oc1ccc2c(c1)-c1ccccc1C2 | – | inactive |
| O=C(OC[C@H]1O[C@@H](OC(=O)c2cc(O)c(O)c(OC(=O)c3cc(O)c(O)c(O)c3)c2)[C@H](OC(=O)c2cc(O)c(O)c(OC(=O)c3cc(O)c(O)c(O)c3)c2)[C@@H](OC(=O)c2cc(O)c(O)c(OC(=O)c3cc(O)c(O)c(O)c3)c2)[C@@H]1OC(=O)c1cc(O)c(O)c(OC(=O)c2cc(O)c(O)c(O)c2)c1)c1cc(O)c(O)c(OC(=O)c2cc(O)c(O)c(O)c2)c1 | 0.533 µM (active) | – |
| Cn1c(=O)cc(Oc2ccc(F)cc2F)c2cnc(NCC(C)(C)O)nc21 | 2.48 µM (active) | – |
| COc1ccc(-n2nc(C(F)F)cc2-c2ccc(S(C)=O)cc2)cc1 (stereo not drawn) | 16.7 µM (active) | – |
| O=P(OC(CCl)CCl)(OC(CCl)CCl)OC(CCl)CCl | 15.5 µM (active) | – |
| CCOC(=O)c1ccc(C2CCC(NC[C@H](O)COc3ccc(O)c(NS(C)(=O)=O)c3)CC2)cc1 (stereo partly drawn) | – | inactive |
| Nc1ccc(Nc2ccccc2)cc1 | 14.6 µM (active) | – |
